From PubChem BioAssay (EPA / NIEHS) come the findings set out here.

Inconclusive results are not listed. Activity calls are given as the source filed them. The calls were made as follows, unless noted: active = hit-call score of the fitted dose curve at least 0.9, where 1 is the maximum; inactive = score below 0.9.

The nature of experiment [1]: CCTE_Harrill_HTTr_Viability_MCF7: CCTE's 6-hour Cell Viability Assessment for the High-Throughput Transcriptomics (HTTr) Platform, in MCF-7 cells cultured in DMEM + 10% fetal bovine serum, Harrill Lab (AID 2284010). The method in brief:
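PI exclusion, high-content imaging; 8-pt dilution series, 6 h exposure; bidirectional fit vs DMSO (neg. ctrl/baseline); gain of signal = loss of membrane integrity.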

The nature of experiment [2]: CCTE_Harrill_HTTr_Apoptosis_MCF7: CCTE's 6-hour Apoptosis Assessment for the High-Throughput Transcriptomics (HTTr) Platform, in MCF-7 cells cultured in DMEM + 10% fetal bovine serum, Harrill Lab (AID 2284011). An outline of the steps:
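Apoptosis in MCF-7 cells grown in DMEM with 10% fetal bovine serum was scored after a six hour exposure by high content imaging of caspase-3/7 activation (CellEvent Caspase 3/7 Green), with DMSO serving as negative control and baseline.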

The nature of experiment [3]: CCTE_Harrill_HTTr_CellCount_MCF7: CCTE's Cell Proliferation Assessment for the High-Throughput Transcriptomics (HTTr) Platform, Harrill Lab (AID 2284012; active = hit-call score of the fitted dose curve at least 0.9, where 1 is the maximum;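 also: count of Hoechst-stained nuclei per well by high-content imaging in MCF-7 cells; cells exposed to compound for six hours; intended direction is loss of nuclei count meaning fewer cells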). The method in brief: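 Readout: Hoechst nuclear count by high-content imaging. MCF-7, 8-point dilution series, 6 h exposure. Bidirectional fit vs DMSO baseline.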

In the case of `O=C(O)C(Cl)Cl`, the outcome in experiment [1], in experiment [2] and in experiment [3] was inactive.
In the case of `CCCCOCCOP(=O)(OCCOCCCC)OCCOCCCC`, the outcome in experiment [1] and in experiment [2] was inactive.
Turning to `Cc1ccc(O)cc1C`, the outcome in experiment [1], in experiment [2] and in experiment [3] was inactive.
For the compound `CCCCN(CCCC)N=O`, the result in experiment [1], in experiment [2] and in experiment [3] was inactive.
With `OCC1CO1` (stereo unspecified), the outcome in experiment [1] and in experiment [2] was inactive.
On to `CCOS(=O)(=O)OCC`, for which the outcome in experiment [1], in experiment [2] and in experiment [3] was inactive.
As for `CCCCOCC1CO1` (stereo unspecified), the result in experiment [1], in experiment [2] and in experiment [3] was inactive.
`CCCCN(CCCC)SN(C)C(=O)Oc1cccc2c1OC(C)(C)C2`: the outcome in experiment [1] and in experiment [2] was inactive.
With `O=C(O)CF`, the result in experiment [1], in experiment [2] and in experiment [3] was inactive.
For the compound `CCOP(=S)(S)OCC`, the outcome in experiment [1], in experiment [2] and in experiment [3] was inactive.
Take `CCCN(CCC)c1c([N+](=O)[O-])cc(C(C)C)cc1[N+](=O)[O-]`: the outcome in experiment [1], in experiment [2] and in experiment [3] was inactive.
With `C/C(=N\NC(=O)Nc1cc(F)cc(F)c1)c1ncccc1C(=O)O`, the outcome in experiment [1], in experiment [2] and in experiment [3] was inactive.
Turning to `O=P1(N(CCCl)CCCl)NCCCO1` (stereo unspecified), the outcome in experiment [1], in experiment [2] and in experiment [3] was inactive.
On to `O=P(Oc1ccccc1)(Oc1ccccc1)Oc1ccccc1`, for which the outcome in experiment [1] and in experiment [2] was inactive.
Consider `CC(C)(C)OOC(C)(C)C`, for which the outcome in experiment [1], in experiment [2] and in experiment [3] was inactive.
Consider `CC(O)C#N` (stereo unspecified), for which the outcome in experiment [1], in experiment [2] and in experiment [3] was inactive.
For `Nc1ccc(Cl)cc1`, the outcome in experiment [1] and in experiment [2] was inactive.
